Assay results as given in ChEMBL document CHEMBL3988442, “University of Dundee, Small-Polar-MMV Screening Library” (2021).
For some assays here: Potency and affinity values are given separately.

How the values were obtained:
Design in all cases: scale not given: direction of the effect not stated beside the values
[1] = target: Protein translocase subunit SecA (Escherichia coli (strain K12)) (UniProt P10408); assay: Assay to Identify E. coli SecA ATPase Inhibitors; assay type: functional; settings: 30 µM
[2] = target: T1, Ubiquitin-activating enzyme e1, putative (Leishmania donovani (strain BPK282A1)) (UniProt E9BSI1); assay: Leishmania donovani Ubiquitin Activating Enzyme (LdE1); assay type: functional; settings: 30 µM
T1 sequence (whole entry): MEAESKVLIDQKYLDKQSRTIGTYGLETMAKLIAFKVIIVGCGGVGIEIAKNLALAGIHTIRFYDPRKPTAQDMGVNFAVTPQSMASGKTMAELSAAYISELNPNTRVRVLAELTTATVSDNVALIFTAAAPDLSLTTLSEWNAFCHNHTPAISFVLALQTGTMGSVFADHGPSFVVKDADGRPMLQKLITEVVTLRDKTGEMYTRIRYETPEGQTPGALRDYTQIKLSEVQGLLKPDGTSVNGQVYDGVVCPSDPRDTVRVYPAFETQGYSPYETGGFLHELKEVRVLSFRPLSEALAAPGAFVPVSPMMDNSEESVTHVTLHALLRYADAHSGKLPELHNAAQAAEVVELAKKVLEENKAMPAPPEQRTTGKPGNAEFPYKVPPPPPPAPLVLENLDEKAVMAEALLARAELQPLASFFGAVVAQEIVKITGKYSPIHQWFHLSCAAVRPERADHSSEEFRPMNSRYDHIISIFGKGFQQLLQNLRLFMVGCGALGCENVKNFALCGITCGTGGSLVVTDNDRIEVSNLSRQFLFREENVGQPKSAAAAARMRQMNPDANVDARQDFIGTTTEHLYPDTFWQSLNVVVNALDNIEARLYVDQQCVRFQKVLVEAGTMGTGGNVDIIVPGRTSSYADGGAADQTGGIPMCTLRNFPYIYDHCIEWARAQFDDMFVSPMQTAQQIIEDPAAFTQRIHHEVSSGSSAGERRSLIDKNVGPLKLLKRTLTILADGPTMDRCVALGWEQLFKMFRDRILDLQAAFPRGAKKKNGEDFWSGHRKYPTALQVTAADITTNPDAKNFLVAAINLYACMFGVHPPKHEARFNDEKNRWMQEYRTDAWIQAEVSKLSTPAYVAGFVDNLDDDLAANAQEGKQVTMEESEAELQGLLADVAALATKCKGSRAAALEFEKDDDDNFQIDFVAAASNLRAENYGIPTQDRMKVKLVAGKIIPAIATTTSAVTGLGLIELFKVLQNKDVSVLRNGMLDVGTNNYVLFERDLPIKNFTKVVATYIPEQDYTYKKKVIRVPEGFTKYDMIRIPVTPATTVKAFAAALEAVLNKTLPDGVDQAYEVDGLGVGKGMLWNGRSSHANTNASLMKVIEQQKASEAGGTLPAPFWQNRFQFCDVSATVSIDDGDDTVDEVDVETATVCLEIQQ

[3] = target: AMP-activated protein kinase, AMPK (Homo sapiens) (UniProt P54646+O43741+P54619+Q9UGJ0+Q9Y478+Q13131+Q9UGI9); assay: AMP-dependent Kinase enzyme assay. An in vitro enzyme assay that detects ADP turnover that is directly proportional to AMPK activity. This uses naive AMPK that is activated during the assay with MK-8722; assay type: functional; settings: 30 µM
[4] = target: Sialic acid-binding Ig-like lectin 9 (Homo sapiens) (UniProt Q9Y336); assay: Hs-Siglec9 ALPHAscreen SOP 20170721; settings: 10 µM
Trypanosoma cruzi = assay: Trypanosoma cruzi phosphomannomutase and mannose-1-phosphate guanylyltransferase assay; assay type: functional; settings: 10 µM
[5] = target: T2, Arginase-2, mitochondrial (Homo sapiens) (UniProt P78540); assay: in vitro enzyme assay to detect the production of urea directly proportional to the activity of Arginase II; assay type: functional; settings: 33.3 µM; further: in the data most compounds retested in dose-response had high values
T2 sequence (whole entry): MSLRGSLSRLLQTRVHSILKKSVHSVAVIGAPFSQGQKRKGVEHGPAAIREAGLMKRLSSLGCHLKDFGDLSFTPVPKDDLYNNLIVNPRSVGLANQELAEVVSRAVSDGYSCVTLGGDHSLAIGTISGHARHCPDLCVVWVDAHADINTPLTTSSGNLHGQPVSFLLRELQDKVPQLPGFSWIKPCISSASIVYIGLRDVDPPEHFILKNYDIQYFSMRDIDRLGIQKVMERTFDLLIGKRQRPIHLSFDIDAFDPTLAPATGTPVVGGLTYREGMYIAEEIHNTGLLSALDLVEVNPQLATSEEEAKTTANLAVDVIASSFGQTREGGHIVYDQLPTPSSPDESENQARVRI

[6] = target: T3, Proteasome subunit beta (Trypanosoma cruzi) (UniProt O96673); assay: Trypanosoma cruzi proteasome chymotrypsin-like activity (TcProtChymo) assay.; further: in the data most compounds retested in dose-response had high values; assay type: functional; settings: 9.37 µM
T3 sequence (whole entry): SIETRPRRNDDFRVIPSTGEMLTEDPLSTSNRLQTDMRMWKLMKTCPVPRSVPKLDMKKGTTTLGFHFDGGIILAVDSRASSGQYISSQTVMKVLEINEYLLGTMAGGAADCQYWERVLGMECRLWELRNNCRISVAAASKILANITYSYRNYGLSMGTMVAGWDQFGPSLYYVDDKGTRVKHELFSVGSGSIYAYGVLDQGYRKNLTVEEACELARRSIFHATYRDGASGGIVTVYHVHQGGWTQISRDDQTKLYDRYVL

Homo sapiens = organism: Homo sapiens; assay: To identify inhibition of the IFN signalling (Jak-Stat) pathway via expression of an eGFP reporter gene under the control of an IFN-stimulated response element (ISRE) containing MxA promoter.; assay type: functional; settings: 30 µM
[7] = target: T4, Tyrosyl-tRNA synthetase, putative (Trypanosoma cruzi (strain CL Brener)) (UniProt Q4DSP6); assay: Trypanosoma cruzi tyrosyl tRNA synthetase (TcYRS) _High Tyrosine SOP; assay type: functional; settings: 30 µM; further: in the data most compounds retested in dose-response had high values
T4 sequence (whole entry): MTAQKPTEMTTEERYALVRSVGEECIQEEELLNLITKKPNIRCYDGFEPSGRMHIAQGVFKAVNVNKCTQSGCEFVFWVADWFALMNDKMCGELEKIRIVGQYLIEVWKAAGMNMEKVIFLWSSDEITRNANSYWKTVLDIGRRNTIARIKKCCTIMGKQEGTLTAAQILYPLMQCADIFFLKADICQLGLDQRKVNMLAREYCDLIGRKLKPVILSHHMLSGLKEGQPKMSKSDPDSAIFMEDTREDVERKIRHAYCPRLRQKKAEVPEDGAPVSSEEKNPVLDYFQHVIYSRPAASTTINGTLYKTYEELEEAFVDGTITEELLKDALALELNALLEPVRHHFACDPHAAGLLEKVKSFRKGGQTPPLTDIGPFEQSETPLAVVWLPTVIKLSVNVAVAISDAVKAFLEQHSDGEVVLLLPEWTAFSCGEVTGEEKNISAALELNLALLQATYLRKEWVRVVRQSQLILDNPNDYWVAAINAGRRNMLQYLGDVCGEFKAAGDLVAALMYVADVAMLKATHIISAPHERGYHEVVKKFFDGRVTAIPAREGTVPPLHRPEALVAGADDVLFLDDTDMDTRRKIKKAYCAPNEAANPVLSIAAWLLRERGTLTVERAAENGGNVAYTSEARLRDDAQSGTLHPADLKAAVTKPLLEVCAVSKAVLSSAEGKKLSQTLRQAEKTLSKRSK

[8] = target: T4, Tyrosyl-tRNA synthetase, putative (Trypanosoma cruzi (strain CL Brener)); assay: Trypanosoma cruzi tyrosyl tRNA synthetase (TcYRS) SOP; assay type: functional; settings: 30 µM
[9] = target: Chromo domain-containing protein 1 (Saccharomyces cerevisiae (strain ATCC 204508 / S288c) (Baker's yeast)) (UniProt P32657); assay: ScCHD-1 Enzyme Inhibition Assay; assay type: functional; settings: 30 µM; further: in the data most compounds retested in dose-response had high values
Chain of Chromo domain-containing protein 1 (Saccharomyces cerevisiae (strain ATCC 204508 / S288c) (Baker's yeast)) (P32657 whole entry, the tested form may be a part): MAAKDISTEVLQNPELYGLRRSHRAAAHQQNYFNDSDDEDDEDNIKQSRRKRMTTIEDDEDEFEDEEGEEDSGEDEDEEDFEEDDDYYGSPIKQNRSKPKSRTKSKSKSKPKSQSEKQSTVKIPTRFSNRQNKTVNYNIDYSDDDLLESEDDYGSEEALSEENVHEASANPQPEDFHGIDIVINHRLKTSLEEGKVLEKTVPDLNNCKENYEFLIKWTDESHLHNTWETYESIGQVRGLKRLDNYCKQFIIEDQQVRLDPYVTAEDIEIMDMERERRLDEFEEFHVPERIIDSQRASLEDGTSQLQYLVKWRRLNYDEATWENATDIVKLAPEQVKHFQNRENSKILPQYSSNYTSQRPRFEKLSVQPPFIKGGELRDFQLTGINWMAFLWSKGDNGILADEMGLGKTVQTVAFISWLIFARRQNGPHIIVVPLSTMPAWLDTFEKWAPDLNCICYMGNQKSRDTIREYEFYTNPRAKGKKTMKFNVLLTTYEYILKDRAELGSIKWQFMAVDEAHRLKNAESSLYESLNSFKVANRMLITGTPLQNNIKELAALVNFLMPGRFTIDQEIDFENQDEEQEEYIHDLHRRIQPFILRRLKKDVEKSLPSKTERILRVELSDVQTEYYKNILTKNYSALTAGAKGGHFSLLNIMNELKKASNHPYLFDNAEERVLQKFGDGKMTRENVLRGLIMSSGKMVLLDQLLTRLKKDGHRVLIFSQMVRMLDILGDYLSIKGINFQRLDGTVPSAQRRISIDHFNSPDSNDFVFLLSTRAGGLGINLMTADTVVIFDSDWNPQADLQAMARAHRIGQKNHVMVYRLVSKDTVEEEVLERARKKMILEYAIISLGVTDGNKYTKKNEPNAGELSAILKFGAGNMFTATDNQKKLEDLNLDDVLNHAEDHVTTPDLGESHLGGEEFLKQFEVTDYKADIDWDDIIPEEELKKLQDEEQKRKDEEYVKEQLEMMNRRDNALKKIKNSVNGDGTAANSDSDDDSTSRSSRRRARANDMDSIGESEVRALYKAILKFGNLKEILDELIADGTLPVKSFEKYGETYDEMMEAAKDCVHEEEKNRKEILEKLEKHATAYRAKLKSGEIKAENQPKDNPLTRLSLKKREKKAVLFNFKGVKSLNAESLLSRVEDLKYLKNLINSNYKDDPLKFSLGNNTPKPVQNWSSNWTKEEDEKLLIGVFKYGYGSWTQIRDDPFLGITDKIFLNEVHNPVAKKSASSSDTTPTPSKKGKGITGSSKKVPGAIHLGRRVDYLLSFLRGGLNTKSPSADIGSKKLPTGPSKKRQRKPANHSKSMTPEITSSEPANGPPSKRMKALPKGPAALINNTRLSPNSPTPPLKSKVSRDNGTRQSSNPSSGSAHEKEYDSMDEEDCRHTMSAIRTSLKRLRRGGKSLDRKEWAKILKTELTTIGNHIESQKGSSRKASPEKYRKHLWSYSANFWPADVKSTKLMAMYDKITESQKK

Chain of Protein translocase subunit SecA (Escherichia coli (strain K12)) (P10408 whole entry): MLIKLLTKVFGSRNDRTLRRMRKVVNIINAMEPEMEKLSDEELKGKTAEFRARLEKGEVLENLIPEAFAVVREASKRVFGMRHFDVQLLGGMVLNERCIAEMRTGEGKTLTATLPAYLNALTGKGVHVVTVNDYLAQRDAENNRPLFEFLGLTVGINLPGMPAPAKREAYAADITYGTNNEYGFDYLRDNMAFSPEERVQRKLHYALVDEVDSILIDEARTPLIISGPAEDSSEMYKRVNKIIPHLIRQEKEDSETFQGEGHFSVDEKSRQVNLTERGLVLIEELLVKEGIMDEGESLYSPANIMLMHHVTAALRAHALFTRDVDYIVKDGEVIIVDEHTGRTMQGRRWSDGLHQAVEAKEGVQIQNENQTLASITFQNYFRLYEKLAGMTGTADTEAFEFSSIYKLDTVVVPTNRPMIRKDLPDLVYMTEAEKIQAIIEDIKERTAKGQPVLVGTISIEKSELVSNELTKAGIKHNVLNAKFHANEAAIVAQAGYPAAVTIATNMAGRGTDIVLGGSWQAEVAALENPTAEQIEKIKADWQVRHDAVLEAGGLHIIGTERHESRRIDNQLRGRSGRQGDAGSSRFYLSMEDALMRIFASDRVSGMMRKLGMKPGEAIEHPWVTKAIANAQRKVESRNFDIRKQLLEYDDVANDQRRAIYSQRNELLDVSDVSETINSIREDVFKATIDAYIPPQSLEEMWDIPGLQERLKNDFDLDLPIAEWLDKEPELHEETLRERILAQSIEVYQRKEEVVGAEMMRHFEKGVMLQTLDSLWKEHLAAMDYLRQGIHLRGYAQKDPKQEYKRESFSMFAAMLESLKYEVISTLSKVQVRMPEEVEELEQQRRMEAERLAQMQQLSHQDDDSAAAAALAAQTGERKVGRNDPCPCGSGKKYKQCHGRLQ
Chain of Sialic acid-binding Ig-like lectin 9 (Homo sapiens) (Q9Y336 whole entry): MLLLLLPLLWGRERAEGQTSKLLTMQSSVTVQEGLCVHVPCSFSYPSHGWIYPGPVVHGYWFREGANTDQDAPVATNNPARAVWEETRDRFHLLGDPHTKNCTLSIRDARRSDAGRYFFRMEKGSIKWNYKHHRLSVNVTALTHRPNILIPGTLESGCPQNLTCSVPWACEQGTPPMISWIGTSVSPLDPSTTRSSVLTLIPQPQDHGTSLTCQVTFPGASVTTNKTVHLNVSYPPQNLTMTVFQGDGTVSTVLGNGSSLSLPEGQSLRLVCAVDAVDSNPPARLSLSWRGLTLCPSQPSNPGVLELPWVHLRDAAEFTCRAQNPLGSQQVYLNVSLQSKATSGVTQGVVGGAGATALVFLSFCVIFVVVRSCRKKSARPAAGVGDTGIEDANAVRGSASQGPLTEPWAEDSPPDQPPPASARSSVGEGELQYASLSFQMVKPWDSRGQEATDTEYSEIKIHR

O=C(NC1CC1)c1cc(NC(=O)N2CCCC(O)C2)ccc1Cl (stereo not drawn)
Percent Effect [1]: -1.73%
Percent Effect [2]: 11%
Percent Effect [3]: 1.28%
Percent Effect [4]: 3.66%
Percent Effect (Trypanosoma cruzi): -5.36%
Percent Effect [5]: 1.6%
Percent Effect [6]: 16.4%
Percent Effect (Homo sapiens): -0.927%
Percent Effect [7]: 6.25%
Percent Effect [8]: 13.6%
Percent Effect [9]: 1.44%

CCn1cnnc1C1CCN(C(=O)c2cccc3c2ccn3C)CC1
Percent Effect [1]: -5.72%
Percent Effect [2]: 18.2%
Percent Effect [3]: -2.51%
Percent Effect [4]: 0.647%
Percent Effect (Trypanosoma cruzi): 3.37%
Percent Effect [5]: -4.63%
Percent Effect [6]: 7.43%
Percent Effect (Homo sapiens): -1.75%
Percent Effect [7]: 7.77%
Percent Effect [8]: 24.4%
Percent Effect [9]: -13.2%

NS(=O)(=O)CCNC(=O)c1nnn(-c2ccc(F)cc2)c1C1CC1
Percent Effect [1]: -0.864%
Percent Effect [2]: 8.11%
Percent Effect [3]: -3.7%
Percent Effect [4]: 0.877%
Percent Effect (Trypanosoma cruzi): 3.91%
Percent Effect [5]: 14.6%
Percent Effect [6]: 19.5%
Percent Effect (Homo sapiens): -4.31%
Percent Effect [7]: 9.9%
Percent Effect [8]: 15.8%
Percent Effect [9]: -4.04%

CN1CCC(NC(=O)NCc2csc(Br)c2)CC1
Percent Effect [1]: -2.29%
Percent Effect [2]: 13.5%
Percent Effect [3]: 4.89%
Percent Effect [4]: 6.05%
Percent Effect (Trypanosoma cruzi): 3.25%
Percent Effect [5]: -3.88%
Percent Effect [6]: 10.4%
Percent Effect (Homo sapiens): 2.14%
Percent Effect [7]: 9.9%
Percent Effect [8]: 18.3%
Percent Effect [9]: -4.58%

CNc1cncc(C2CCCN(S(C)(=O)=O)C2)n1 (stereo not drawn)
Percent Effect [1]: -1.57%
Percent Effect [2]: -1.35%
Percent Effect [3]: 13.3%
Percent Effect [4]: 2.54%
Percent Effect (Trypanosoma cruzi): -6.92%
Percent Effect [5]: 3.48%
Percent Effect [6]: 17%
Percent Effect (Homo sapiens): 23.6%
Percent Effect [7]: 1.07%
Percent Effect [8]: 6.49%
Percent Effect [9]: -15.8%

O=C1C(NS(=O)(=O)c2cc(F)cc(F)c2)CCN1Cc1ccccc1 (stereo not drawn)
Percent Effect [1]: -4.38%
Percent Effect [2]: 12.7%
Percent Effect [3]: -1.14%
Percent Effect [4]: -3.2%
Percent Effect (Trypanosoma cruzi): 6.52%
Percent Effect [5]: 1.52%
Percent Effect [6]: 13.7%
Percent Effect (Homo sapiens): 0.58%
Percent Effect [7]: 6.4%
Percent Effect [8]: 1.27%
Percent Effect [9]: -7.02%

CCn1nnc2c1C(COC)CN(C(=O)COc1ccccc1)C2 (stereo not drawn)
Percent Effect [1]: -3.61%
Percent Effect [2]: 0%
Percent Effect [3]: -1.01%
Percent Effect [4]: -0.576%
Percent Effect (Trypanosoma cruzi): -2.73%
Percent Effect [5]: 0%
Percent Effect [6]: 10.4%
Percent Effect (Homo sapiens): -3.63%
Percent Effect [7]: 5.94%
Percent Effect [8]: 3.66%
Percent Effect [9]: 9.82%

Fc1cnc(N2CCn3cc(CNc4ccccn4)nc3C2)nc1
Percent Effect [1]: 0.222%
Percent Effect [2]: -2.67%
Percent Effect [3]: 7.82%
Percent Effect [4]: 16.2%
Percent Effect (Trypanosoma cruzi): -0.193%
Percent Effect [5]: -56.1%
Percent Effect [6]: 3.76%
Percent Effect (Homo sapiens): 7.84%
Percent Effect [7]: -1.04%
Percent Effect [8]: -5%
Percent Effect [9]: -2.56%

Cc1ccc(C(=O)N2CCc3c(CNS(C)(=O)=O)cncc3C2)o1
Percent Effect [1]: 3.13%
Percent Effect [2]: 2.67%
Percent Effect [3]: 5.83%
Percent Effect [4]: 1.5%
Percent Effect (Trypanosoma cruzi): -6.37%
Percent Effect [5]: -55%
Percent Effect [6]: 8.72%
Percent Effect (Homo sapiens): 4.16%
Percent Effect [7]: 3.12%
Percent Effect [8]: 5%
Percent Effect [9]: -7.04%

Clc1snnc1CN1CCCCC1Cn1cncn1 (stereo not drawn)
Percent Effect [1]: -0.0251%
Percent Effect [2]: 17.7%
Percent Effect [3]: -10.2%
Percent Effect [4]: -9.75%
Percent Effect (Trypanosoma cruzi): -2.17%
Percent Effect [5]: 2.66%
Percent Effect [6]: 13.2%
Percent Effect (Homo sapiens): 5.04%
Percent Effect [7]: 12.3%
Percent Effect [8]: 24.1%
Percent Effect [9]: -4.67%

COc1cccc2cc(CNCc3ccnc(N4CCOCC4)c3)oc12
Percent Effect [1]: -5.63%
Percent Effect [2]: 0%
Percent Effect [3]: -16.9%
Percent Effect [4]: 3.48%
Percent Effect (Trypanosoma cruzi): -6.7%
Percent Effect [5]: -6.41%
Percent Effect [6]: 10.6%
Percent Effect (Homo sapiens): 26.6%
Percent Effect [7]: 1.48%
Percent Effect [8]: -11.1%
Percent Effect [9]: 3.15%

Cc1nn(C)c(C)c1C1CCCN1C(=O)CCNc1ncccn1 (stereo not drawn)
Percent Effect [1]: -5.59%
Percent Effect [2]: 18.4%
Percent Effect [3]: -8.92%
Percent Effect [4]: 11.3%
Percent Effect (Trypanosoma cruzi): 5.32%
Percent Effect [5]: -8.63%
Percent Effect [6]: -1.1%
Percent Effect (Homo sapiens): -2.96%
Percent Effect [7]: 3.45%
Percent Effect [8]: 18.5%
Percent Effect [9]: -4.96%

COC(=O)c1cc(C(=O)N2CCCCCC2)n(-c2ccccc2)n1
Percent Effect [1]: -5.27%
Percent Effect [2]: 2.63%
Percent Effect [3]: 0.404%
Percent Effect [4]: 4.54%
Percent Effect (Trypanosoma cruzi): -5.08%
Percent Effect [5]: 1.92%
Percent Effect [6]: -3.51%
Percent Effect (Homo sapiens): 18.4%
Percent Effect [7]: 2.45%
Percent Effect [8]: 9.76%
Percent Effect [9]: -1.11%
